Source: PubChem BioAssay (University of Kansas High Throughput Screening Laboratory)
Compounds with a hit are over-represented: about 3.6% of the library has one in this group of screens.
Pf apPOL inh: Pf-apPOL DNA polymerase inhibition | inhibition, % at 10 µM | Recombinant Pf-apPOL, molecular beacon fluorescence, 1.5 h | actives 0.25% (n = 210,000)
mHTT-CaM PPI inh: disrupts binding of mutant huntingtin to calmodulin | P42858 | AID 1671202 | AlphaScreen His-mHTT/GST-CaM binding, luminescence | actives 3.6% (n = 190,000) | inhibition, % at 15 µM;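 further: 0% = both proteins with DMSO and 100% = one protein alone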
Starred values were filed as active, the others as inactive; . = no result shown. No stated cut-off is given here; in the data, active means inhibition above about 50%; inactive means the rest.

SMILES | Pf apPOL inh | mHTT-CaM PPI inh
O=C(O)c1ncnc2nc[nH]c12 | . | 99*
O=C(CCCc1ccccc1)Nc1ccc2c(c1)OCO2 | -5 | -1
O=C(c1cccc(Cl)c1)n1cnc2ccccc21 | 1 | -2
O=C(Nc1ccc(F)c(Cl)c1)c1cc([N+](=O)[O-])nn1Cc1ccccc1 | -7 | 92*
NC(=S)NN=C1c2ccccc2-c2ccccc21 | . | 55*
O=S(=O)(c1ccc(Cl)cc1)c1nc(/C=C/c2ccccc2)oc1N1CCOCC1 | 2 | 6
O=C(NCc1ccccc1)O[C@@H]1C[C@H]2C[C@@H]1[C@H]1CCCCN1C2 | -3 | 18
COCc1nnc(NC(=O)Cc2cccs2)s1 | -4 | 4
O=C(Cn1nc(-c2ccc(Cl)cc2)c2ccccc2c1=O)Nc1ccc(Cl)cc1 | 12 | 9
O=C1CC(Sc2ncn[nH]2)C(=O)N1c1ccc(F)cc1 (centres undefined) | -7 | 26
COc1cccc(/C=c2\sc3ncnn3c2=O)c1OC | 6 | 0
CC1=C(C(=O)Nc2ccc(C)cc2)C2(CCC(C)CC2)OC1=O (centres undefined) | 0 | 7
Cc1ccc(NC(=O)Cn2nc(N3CCCC3)c3ccccc3c2=O)c(Cl)c1 | 1 | -5
CC(=O)NC1C(O)OC(CO)C(O)C1O (centres undefined) | -16 | .
COc1cccc(-c2nc(C3CCN(C(=O)c4ccc(C(F)(F)F)cc4)CC3)no2)c1 | -2 | 86*
CNC(=O)c1ccc2c(c1)N(C(=O)c1ccc(OC)cc1)CC2 | -1 | 100*
CCC(=O)N1CCc2c(c(C(=O)NCc3ccc(Cl)cc3)nn2C)C1 | -8 | 81*
Cc1cc(OCC(=O)Nc2cc(F)ccc2C)nc(N2CCCC(C)C2)n1 (centres undefined) | 1 | -8
CCOc1ccc(CCNC(=O)Cn2nnc(-c3ccc(OC)cc3)n2)cc1OCC | -5 | 76*
